Results published in the supplement of paper PMC3334620.
In all, about 33,000 sequences were measured (“E-score (-0.5 to 0.5)”: median about -0.036, highest 2% from about 0.37 on). The entries come from a sample that favours the highest values as a whole.

Target: T1, Yer064c (UniProt P40041)
T1 sequence: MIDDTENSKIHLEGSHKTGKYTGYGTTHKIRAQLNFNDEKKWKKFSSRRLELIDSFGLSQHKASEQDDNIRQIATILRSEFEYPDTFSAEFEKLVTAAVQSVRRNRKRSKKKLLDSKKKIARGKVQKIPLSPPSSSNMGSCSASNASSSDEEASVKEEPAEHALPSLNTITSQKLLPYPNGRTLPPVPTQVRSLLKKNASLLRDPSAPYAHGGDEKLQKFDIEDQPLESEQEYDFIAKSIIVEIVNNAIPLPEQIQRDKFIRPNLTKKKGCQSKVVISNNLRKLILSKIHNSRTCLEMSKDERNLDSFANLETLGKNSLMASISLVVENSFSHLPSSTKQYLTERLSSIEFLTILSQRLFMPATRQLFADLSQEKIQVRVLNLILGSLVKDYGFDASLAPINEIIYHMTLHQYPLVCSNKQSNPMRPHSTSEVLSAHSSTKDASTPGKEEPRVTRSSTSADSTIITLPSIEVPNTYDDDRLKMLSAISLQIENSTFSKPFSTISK
Assay: PBM E-score (8-mer binding enrichment) (E-score (-0.5 to 0.5)); higher = stronger / more preferred TF binding
Conditions: protein concentration: 200 nM; construct: GST-full length
Procedure, shortened: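 Universal all-10-mer Agilent arrays, fresh or stripped once, were converted to double-stranded form by primer extension. GST-tagged yeast transcription factors from PURExpress in vitro transcription/translation, full-length or DNA-binding domain only, were applied at about 100-200 nM and detected with fluorescent anti-GST. After masliner normalisation, the Universal PBM Analysis Suite scored each ungapped eight-base word together with its reverse complement by E-score.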

| Sequence | PBM E-score |
| --- | --- |
| GCGTCACA | -0.13 |
| ACAAAACT | -0.0935 |
| CACTAGTC | 0.274 |
| GCATTTCC | -0.0262 |
| CACTCTAC | 0.0903 |
| CCGCCGCA | -0.299 |
| CTGATTGA | 0.305 |
| CGTCACCC | -0.258 |
| ATCGACAG | -0.109 |
| CTGACTGC | 0.348 |
| GACTACCA | 0.413 |
| AAATCACC | 0.328 |
| CAGGGGGC | -0.337 |
| ACGGAGTA | -0.0195 |
| GAATCAAC | 0.358 |
| GAGTTCTA | 0.0136 |
| ACACTCAT | 0.25 |
| GGTGATTA | 0.447 |
| GGATTAAA | 0.205 |
| TACTAATA | -0.1 |
| ACTCAGAG | 0.302 |
| CAAGCCGG | -0.108 |
| CACTCGAA | 0.212 |
| GCTGTAGA | -0.0534 |
| GTCAATTA | 0.123 |

| Sequence | PBM E-score |
| --- | --- |
| ATATATCA | -0.0122 |
| GAAGAGCC | -0.222 |
| CAACTCAC | 0.224 |
| ACGACTGA | 0.321 |
| CCAAGTCA | 0.317 |
| AAAGTCAG | 0.323 |
| ATACTCAG | 0.214 |
| CGAGAGTA | 0.0908 |
| CTCAACCA | 0.152 |
| CGTCACAC | -0.155 |
| CATAGTGG | -0.088 |
| ATGTGGAG | 0.0652 |
| AACTCATT | 0.2 |
| AAAGACTA | 0.392 |
| CGTCTTTC | -0.108 |
| GGTCATCA | 0.228 |
| CATAGCAA | -0.0521 |
| GGGAATAA | -0.128 |
| AGATGGTC | -0.295 |
| AGAAGTCG | 0.207 |
| CGTCGTAC | -0.0504 |
| AGTCAAAT | 0.412 |
| AAGTCAAA | 0.288 |
| TATTCAAA | 0.135 |
| AAAAGAAC | -0.144 |

| Sequence | PBM E-score |
| --- | --- |
| GGATCGTA | -0.118 |
| ACTCAATC | 0.404 |
| CCAGATGC | 0.0961 |
| ACGCTATG | -0.064 |
| CTCAGTGA | 0.235 |
| AGGGAGTA | 0.0389 |
| GATTCTCA | 0.221 |
| AATGAGCA | -0.0702 |
| AATCCGGG | -0.239 |
| AAGTACTC | 0.282 |
| ATCATGAT | 0.378 |
| GAACAAGC | -0.357 |
| AAAACTCT | -0.168 |
| TAACTCAA | 0.263 |
| ATATAGTC | 0.403 |
| ACTATCTC | 0.212 |
| CCTCACAA | 0.038 |
| CCGGTGTA | -0.162 |
| CCCCTACC | -0.124 |
| GAAGACTC | 0.446 |
| TCTCATAA | 0.209 |
| ATTAGTTG | 0.118 |
| CAGAGTGG | -0.106 |
| AAATGACT | 0.475 |
| GCCAAGGC | -0.214 |

| Sequence | PBM E-score |
| --- | --- |
| CTAACCGA | 0.171 |
| AGCGAGTG | 0.0737 |
| ATGTAAGC | -0.0792 |
| TCCAACCA | -0.132 |
| CACCGCAA | -0.0119 |
| CTTTAATC | 0.29 |
| CTAGAGTA | 0.138 |
| CTTGACTC | 0.463 |
| AGTCAGTG | 0.427 |
| AGTAAAAG | 0.0408 |
| AGGCAGTC | 0.213 |
| GACTCCAA | 0.418 |
| CGAGACGA | -0.0652 |
| AAGTCACC | 0.447 |
| AGAAGACT | 0.368 |
| AGTGTCAT | 0.0731 |
| CTATCATC | -0.0157 |
| CGATCGTA | 0.05 |
| CGGCAAGA | -0.115 |
| ATGATTCC | 0.456 |
| CGTGCGTC | -0.13 |
| GAGTACCA | 0.252 |
| ATTTCTTC | -0.058 |
| AGCGTTAG | -0.0809 |
| AAGCATTG | -0.159 |

| Sequence | PBM E-score |
| --- | --- |
| AGCAAAAC | -0.0941 |
| AGGTACCG | -0.156 |
| CGACTCTC | 0.381 |
| CCTCTGCA | -0.264 |
| AAATCAAG | 0.0497 |
| CAGTCAGA | 0.361 |
| AGTCTTAA | 0.387 |
| AGTCACCA | 0.469 |
| ACTCACCG | 0.384 |
| CACTCATA | 0.259 |
| AACGTGGG | -0.189 |
| AGAGCTCG | -0.222 |
| TAGACTAA | 0.3 |
| AGTGATAC | 0.0829 |
| CAGTCAAC | 0.36 |
| CTGACCAG | -0.0138 |
| GTAGCCAA | -0.0169 |
| AGGTCATC | 0.18 |
| AGTCACGC | 0.469 |
| AATGTGAC | 0.203 |
| AACTCGTA | -0.019 |
| AGACTAGA | 0.276 |
| CAACTCCC | -0.15 |
| CGGTCACA | -0.132 |
| AGATTCAA | 0.314 |

| Sequence | PBM E-score |
| --- | --- |
| AGGACTAT | 0.31 |
| ATTAGTCC | 0.373 |
| AAACGATG | -0.0198 |
| CGGATTAC | 0.0966 |
| ACTCTTAT | 0.241 |
| CTCTTGCA | 0.00318 |
| GGACTACC | 0.284 |
| ACGGAGCG | -0.0547 |
| CCTACGAA | -0.211 |
| AGGATTAA | 0.253 |
| AGAGACTC | 0.386 |
| CACTACGC | -0.197 |
| GACTCACC | 0.478 |
| ATAAAGAC | 0.196 |
| AGTGACTC | 0.486 |
| GCATCATA | 0.0926 |
| GCCCATCC | -0.0789 |
| GCGTAGAC | -0.0194 |
| ATGATTCA | 0.49 |
| GATAGTCC | 0.296 |
| AGAAAATC | 0.0604 |
| CCATATGA | 0.0961 |
| GTCATCGA | 0.389 |
| AGGAGTCG | 0.375 |
| AGTCGTGC | 0.371 |

| Sequence | PBM E-score |
| --- | --- |
| AAGTCAGA | 0.341 |
| GATAATAA | -0.0817 |
| AACCTATA | 0.0106 |
| ACTCATAC | 0.393 |
| CGGAATTA | -0.0336 |
| TCGACGAA | -0.00207 |
| AATCGTAT | 0.118 |
| CCGCCAAG | -0.149 |
| CAGATTCA | 0.157 |
| AAGACTGA | 0.347 |
| AGCGGTCA | -0.0499 |
| GATCATAC | -0.0115 |
| ACCAAAAA | 0.186 |
| CATAGTCG | 0.374 |
| ATCGTGAG | 0.124 |
| CCGCAAGC | -0.268 |
| ATTGGTCA | 0.0959 |
| GACTATGA | 0.435 |
| GAAGTCAC | 0.433 |
| ATAGTCCG | 0.316 |
| CACGAGTC | 0.39 |
| TAATAGCA | -0.09 |
